The text below walks through data of PubChem BioAssay (NCI).

Experiment in all cases: NCI-60 one-dose screen, 48 h (100 = growth as untreated, 0 = no growth, -100 = all killed)
Conditions in all cases: 10 µM unless noted

Test [1] deals with UACC-62 melanoma.
Test [2] has as its system HT29 colon.
In test [3] the test system is SNB-75 CNS.
Test [4] has as its system SNB-19 CNS.
For test [5], the system named is PC-3 prostate.
Test [6] deals with SK-MEL-5 melanoma.
The subject of test [7] is LOX IMVI melanoma.
For test [8], the system named is SK-MEL-28 melanoma.
For test [9], the system named is SK-MEL-2 melanoma.
Test [10] relates to SN12C renal.
The subject of test [11] is UO-31 renal.
In test [12] the test system is TK-10 renal.
Test [13] deals with ACHN renal.
Test [14] relates to A498 renal.
Test [15] relates to CCRF-CEM leukemia.
Test [16] relates to MOLT-4 leukemia.
Test [17] relates to U251 CNS.
For test [18], the system named is EKVX NSCLC.
For test [19], the system named is CAKI-1 renal.

Values joined by “and” are separate entries in the source; they are usually repeats but may differ in a detail not shown here. Equal values may be shown once. This is part of a sample that, as a whole, favours compounds with a hit. Of some 83,000 tested, about 20% had one in any assay.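 Values shown are percent growth following 48 h exposure of cells in 96-well plates to a single concentration of compound; below 10 was considered active.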 Active and inactive are the calls of the source.

On to `O=C(O)CCCC(=O)Nn1c(Cc2ccc(Cl)cc2)n[nH]c1=O`, for which the growth in test [1] is 70.6% [100 µM] (inactive) and 92.1% [100 µM] (inactive).

Consider `N=C1N=C(N)CS1`, for which the growth was 105% (inactive) in [2]; 92.1% (inactive) in test [3]; 104% (inactive) in [4]; 101% (inactive) in [5]; 98.4% (inactive) in [6]; 100% (inactive) in test [1]. Besides, the growth in test [7] is 107% (inactive); in test [8], 109% (inactive); in test [9], 116% (inactive); in test [10], 99.9% (inactive); in test [11], 93.2% (inactive); in [12], 131% (inactive). Further, the growth in test [13] is 116% (inactive); in test [14], 90.7% (inactive); in test [15], 104% (inactive); in test [16] it was 99.1% (inactive).

For the compound `CNc1ccc2nc3ccc(=[N+](C)C)cc-3sc2c1`, the growth is 9.87% (active) and 38.1% (inactive) in test [2]; -53.5% (active) in [3]; 1.89% (active) and -5.26% (active) in [4]; -48.5% (active) and -15.5% (active) in [17]; 1.57% (active) and 1.01% (active) in test [5]; -97% (active) and -61.1% (active) in test [6]. For the same compound, the growth in test [1] is 4.52% (active) and -3.38% (active); in test [7], -57.5% (active) and -44.1% (active); in test [8], -31.3% (active) and 27.9% (inactive); in [9] it was 4.78% (active) and 4.79% (active); in test [18], 40.9% (inactive) and 44.1% (inactive); in [10], -22% (active) and -62.5% (active). In addition, the growth was 26.7% (inactive) and 33.7% (inactive) in test [11]; 14.6% (inactive) and -27.6% (active) in [13]; 11.2% (inactive) and 4.64% (active) in test [19]; 57.8% (inactive) and 49.1% (inactive) in [14]; 9.67% (active) and 11.8% (inactive) in test [15]; -8.79% (active) and 12.2% (inactive) in [16].

As to `CCCCC1C(=O)N(c2ccc(S(=O)(=O)Nc3ccccn3)cc2)N(c2ccc(O)c(C(=O)O)c2)C1=O` (stereo not given), the growth in [1] is 105% [100 µM] (inactive) and 96.1% [100 µM] (inactive).

Take `CN1CCN(CCC=C2c3ccccc3Sc3ccc(S(=O)(=O)N(C)C)cc32)CC1`: the growth in [2] was 4.86% (active) and 4.22% (active); in [5] it was 52.7% (inactive) and 61.6% (inactive); in test [6], 26.4% (inactive) and 69.1% (inactive); in test [1], -42.7% (active); in test [7], 15.9% (inactive) and 40.7% (inactive); in test [8], -54.1% (active) and -73.3% (active). The growth in [9] is 68.5% (inactive) and 53.7% (inactive); in test [18], 80.1% (inactive) and 84.8% (inactive); in test [10] it was 56.9% (inactive) and 76.4% (inactive); in test [11], 36.7% (inactive) and 56.9% (inactive); in [12], 70.5% (inactive) and 87.2% (inactive); in test [13], 65.8% (inactive) and 73.1% (inactive). Besides, the growth was 48.5% (inactive) and 94.9% (inactive) in [19]; 73.5% (inactive) and 62.1% (inactive) in test [14]; 54.2% (inactive) and 31.6% (inactive) in [15]; 46.3% (inactive) and 28.2% (inactive) in test [16].

`CNC(=O)c1ccc(C)c(-n2c(C)cc(OCc3ccc(F)cc3F)c(Br)c2=O)c1`: the growth in test [2] is 56.4% (inactive) and 76.5% (inactive); in test [3] it was 63.3% (inactive) and 86.1% (inactive); in [4], 75.8% (inactive) and 91.1% (inactive); in [17] it was 80.1% (inactive) and 78.6% (inactive); in test [5] it was 74.8% (inactive) and 66.5% (inactive); in [6], 56.4% (inactive) and 87.9% (inactive). Besides, the growth in test [1] is 56.5% (inactive) and 73.4% (inactive); in test [7], 83.2% (inactive) and 93.6% (inactive); in test [9], 89.3% (inactive); in test [18] it was 78.7% (inactive) and 87.7% (inactive); in test [10], 83.7% (inactive) and 86.1% (inactive); in [11] it was 52.5% (inactive) and 71.8% (inactive). Further, the growth in test [12] is 74.6% (inactive) and 102% (inactive); in [13], 68.6% (inactive) and 88.2% (inactive); in test [19] it was 62.9% (inactive) and 79.1% (inactive); in test [14] it was 78.7% (inactive); in test [15] it was 77.4% (inactive) and 89.1% (inactive); in test [16], 78.8% (inactive) and 91.8% (inactive).

Regarding `N#CC1(C#N)C2CCCCC23OC(=N)C1(C#N)C(c1ccccc1)O3` (stereo not given), the growth in test [1] is -40.1% [100 µM] (active).

Take `C[C@@H]1C[C@](O)([C@@H](C)Cl)C(=O)O[C@@H]2CCN3CC=C(COC(=O)[C@]1(C)O)[C@H]23`: the growth in test [1] was 77.3% [100 µM] (inactive) and 83.1% [100 µM] (inactive).

Regarding `CCN(CC)CCNc1cc(-c2cccc(OC(F)(F)F)c2)nc2ccc(N3CCCC3)cc12`, the growth was 10.9% (inactive) and -11.1% (active) and 1.35% (active) in [2]; 86.4% (inactive) and 51.9% (inactive) in [3]; 2.91% (active) and 15.2% (inactive) and 36.9% (inactive) in test [4]; 46.2% (inactive) and -36.6% (active) and 15.6% (inactive) in test [17]; -94.4% (active) and 7.18% (active) and 28.2% (inactive) in test [5]; -2.81% (active) and -88% (active) and 7.43% (active) in test [6]. Moreover, the growth is -64.9% (active) and -73.2% (active) and -23.9% (active) in test [1]; -40.9% (active) and -59.6% (active) and -51.7% (active) in test [7]; 52.2% (inactive) and -30.5% (active) and 4.6% (active) in test [9]; 73.5% (inactive) and 59.5% (inactive) and 42.8% (inactive) in test [18]; 3.62% (active) and 3.14% (active) and 38.1% (inactive) in test [10]; 10.4% (inactive) and -12.9% (active) and 29.7% (inactive) in test [11]. Moreover, the growth was 74.5% (inactive) and 19.1% (inactive) and 40.1% (inactive) in [12]; 24.4% (inactive) and 12.9% (inactive) and 27.7% (inactive) in test [13]; 49.1% (inactive) and 34.2% (inactive) and 23.1% (inactive) in [19]; 71.2% (inactive) and 4.86% (active) and 50.8% (inactive) in [14]; -30.4% (active) and -4.6% (active) and 2.25% (active) in test [15]; -19.7% (active) and -14.3% (active) and 3.16% (active) in [16].

`COC(=O)c1cc(C#N)[nH]c1-c1ccsc1`: the growth in [1] was 67.3% [100 µM] (inactive) and 25.1% [100 µM] (inactive).

As to `CCOc1cc2c(cc1O)C=C[C@@H]1[C@@H]2CC[C@]2(C)[C@@H](O)CC[C@@H]12`, the growth in [1] is -65.7% [100 µM] (active) and -100% [100 µM] (active).

Regarding `CC(=O)Nc1cc(S(=O)(=O)O)cc2cc(S(=O)(=O)O)c(N=Nc3ccccc3)c(O)c12`, the growth was 118% (inactive) and 92.2% (inactive) in test [2]; 92.8% (inactive) and 98.1% (inactive) in test [3]; 110% (inactive) and 99.9% (inactive) in test [4]; 110% (inactive) and 101% (inactive) in test [17]; 88.3% (inactive) and 94.9% (inactive) in test [5]; 99.4% (inactive) in test [6]. Moreover, the growth in [1] is 108% (inactive) and 92.2% (inactive); in test [7], 103% (inactive) and 98.7% (inactive); in [8], 119% (inactive) and 116% (inactive); in [9], 116% (inactive) and 88.7% (inactive); in test [18] it was 115% (inactive) and 113% (inactive); in test [10] it was 106% (inactive) and 98.4% (inactive). In addition, the growth in test [12] was 110% (inactive) and 98.4% (inactive); in test [13], 106% (inactive) and 108% (inactive); in test [19], 99.6% (inactive); in test [14], 102% (inactive) and 92.4% (inactive); in test [15], 97.5% (inactive) and 90.8% (inactive); in [16] it was 111% (inactive) and 94.7% (inactive).

In the case of `COc1cc(Oc2c(C)c(Cl)c(OC)c(Cl)c2OC)c2c(c1Cl)COC2=O`, the growth in [1] was -38% [100 µM] (active) and -9.28% [100 µM] (active).

In the case of `Nc1ccc2ccc(N)cc2c1`, the growth is 94.2% (inactive) in test [2]; 91.3% (inactive) in [3]; 96.1% (inactive) in test [4]; 60.3% (inactive) in test [5]; 83% (inactive) in test [6]; 80.7% (inactive) in test [1]. The growth in test [7] is 65.1% (inactive); in test [8], 92.1% (inactive); in [9], 68.4% (inactive); in [10], 88.5% (inactive); in [11], 59.4% (inactive); in test [12], 117% (inactive). Also, the growth in [13] was 84.8% (inactive); in test [19] it was 75.7% (inactive); in test [14] it was 100% (inactive); in test [16], 76.8% (inactive).

On to `CC(C)N=c1cc2n(-c3ccc(Cl)cc3)c3ccccc3nc-2cc1Nc1ccc(Cl)cc1`, for which the growth in [2] is 0.808% (active) and 6.25% (active) and -28.1% (active); in test [3], 68.1% (inactive) and 53.7% (inactive) and 24.1% (inactive); in test [4] it was 49.1% (inactive) and 60.7% (inactive) and 36.4% (inactive); in [17], 13.7% (inactive) and 33.5% (inactive) and 6.42% (active); in test [5], 22.2% (inactive) and 29.7% (inactive) and 8.73% (active); in test [6], 4.95% (active) and 12% (inactive) and -72.9% (active). Further, the growth in test [1] was 36% (inactive) and 34.9% (inactive) and 32.9% (inactive); in test [7], -20.7% (active) and -48.6% (active) and -80.9% (active); in test [9], -32.7% (active) and 0.294% (active) and -36.1% (active); in test [18], 39.6% (inactive) and 23% (inactive) and 12.3% (inactive); in test [10], 16.9% (inactive) and 25.6% (inactive) and 1.46% (active); in test [11], 27.9% (inactive) and -17% (active) and -5.99% (active). Moreover, the growth in test [12] is 26.2% (inactive) and 58.6% (inactive) and 5.66% (active); in test [13] it was 27.2% (inactive) and 30.9% (inactive) and 17.8% (inactive); in test [19] it was 40.5% (inactive) and 22.6% (inactive) and 5.83% (active); in test [14], 74.8% (inactive) and 18.4% (inactive); in [15], 15% (inactive) and 28.5% (inactive) and 1.85% (active); in [16], 6.96% (active) and 15.3% (inactive) and -11.7% (active).
